Results taken from PubChem BioAssay AID504339 (National Center for Advancing Translational Sciences (NCATS), 2011).
About 17,000 (4.4%) of roughly 390,000 compounds were called active. Not shown: some 8% with an inconclusive outcome. For the sample, actives were picked, then their nearest neighbours and some compounds at random. Values without a mark were called inactive. Calls come from the whole dose curve; as a rule, active = well fitted inhibition curve with a large enough effect; inconclusive = small, poorly fitted or top-dose-only effect; inactive = no such curve, though single readings can be large or run the other way.

Each compound was assayed against Lysine-specific demethylase 4A (Homo sapiens) (UniProt O75164) (assay: qHTS Assay for Inhibitors of JMJD2A-Tudor Domain). Settings: AlphaScreen JMJD2A-Tudor / H3K4me3 peptide binding; series mostly up to 114 µM; activity change, negative = inhibition: at the top concentration.
Excerpt: JMJD2A is a jumonji-domain-containing lysine demethylase that uses Fe(II) together with 2-OG to effect oxidative demethylation of histones. Methylation is one of many […] modification that affect epigenetic transcription. […] It is proposed that the functions of JmjD2A binding to the histones, is to maintain marks after they are installed and to spread the modifications by […], establishing a self-propagating cycle for rapid methylation over a large area of chromatin. […] Thus, small molecule targeting of the JMJD2A-tudor domain interaction with its target methylhistone mark is expected to enable sophisticated experiments probing the fine regulatory pathways leading to selective demethylation of a given methyllysine locus based on the methylation state of adjacent histone marks. A quantitative high throughput AlphaScreen has been developed to identify small molecule inhibitors based on a protocol published by NCGC and SGC [4].
Although AlphaScreen has significant advantages with its utility in a variety of epigenetic target assays, the primary screening data provided in this deposition should be used with caution due to the prevalence of screening artifacts. The top compound concentration tested was high (>100uM) in this assay, which increases number of actives and potential artifacts. An AlphaScreen counterscreen is highly recommended to be run against any putative actives to eliminate non-specific artifacts. Alternatively, one can use other AlphaScreen assays in PubChem to filter out promiscuous hits.
[1] Lee, J. et al. Distinct binding modes specify the recognition of methylated histone H3K4 and H4K20 by JMJD2A-tudor. Nat Struct Mol Biol. 15(1); 109-11. 2008. PMID: 18084306
[2] Yasgar, et al. Compound Management for Quantitative High-Throughput Screening. JALA. 2008 Apr;13(2):79-89. PMID: 18496600
[3] Inglese, et al. Quantitative high-throughput screening: a titration-based approach that efficiently identifies biological activities in large chemical libraries. Proc Natl Acad Sci. 1;103(31):11473-8. 2006. PMID: 16864780
[4] Quinn et al. A homogeneous method for investigation of methyl-dependent protein-protein interactions in epigenetics. Nucleic Acids Res., 38(2):e11. 2010. PMID: […]
[5] Baell,Holloway. New substructure filters for removal of pan assay interference compounds (PAINS) from screening libraries and for their exclusion in bioassays. J Med Chem. 53(7):2719-40. 2010. PMID: 20131845
NIH Molecular Libraries Probe Production Network [MLPCN]
NIH Chemical Genomics Center [NCGC]
Structural Genomics Consortium (SGC)
To each well of a 1,536w plate, 2ul of JMJD2A-Tudor (final 100nM) and 1ul biotinylated histone peptide methylated at Lys4 [b-H3(1-18)K4me3] (final 50nM) were added in 1x PBS buffer, pH 7.4, containing 0.01% Tween-20, using a nanoliter dispenser. Formation of a protein-peptide complex proceeded at room temperature for 30 min. A Kalypsys pin-tool transferred 23nl of library compound solution in DMSO to each well. Following a 30 min incubation of the protein-peptide complex with compounds at room temperature, a mixture of 40 µg/mL each streptavidin-coated donor and nickel chelate acceptor AlphaScreen beads (final 10 µg/mL) was added in a 1ul dispense for a final volume of 4ul, followed by a brief centrifugation (1000 rpm, 1 min). Plates were incubated protected from the light for 20 min at room temperature. Microplates were then read on an EnVision multilabel plate reader using the 1,536 plate HTS AlphaScreen aperture (excitation time 80 ms, measurement time 240 ms).
% is set by controls: 0 for no effect and ±100 for the full control effect; potency is the fitted concentration of half-maximal effect.
Note: nearly all actives have a fitted effect of over 50% in size.

Chain of Lysine-specific demethylase 4A (Homo sapiens) (O75164 whole entry, looked up, the tested form may be a part): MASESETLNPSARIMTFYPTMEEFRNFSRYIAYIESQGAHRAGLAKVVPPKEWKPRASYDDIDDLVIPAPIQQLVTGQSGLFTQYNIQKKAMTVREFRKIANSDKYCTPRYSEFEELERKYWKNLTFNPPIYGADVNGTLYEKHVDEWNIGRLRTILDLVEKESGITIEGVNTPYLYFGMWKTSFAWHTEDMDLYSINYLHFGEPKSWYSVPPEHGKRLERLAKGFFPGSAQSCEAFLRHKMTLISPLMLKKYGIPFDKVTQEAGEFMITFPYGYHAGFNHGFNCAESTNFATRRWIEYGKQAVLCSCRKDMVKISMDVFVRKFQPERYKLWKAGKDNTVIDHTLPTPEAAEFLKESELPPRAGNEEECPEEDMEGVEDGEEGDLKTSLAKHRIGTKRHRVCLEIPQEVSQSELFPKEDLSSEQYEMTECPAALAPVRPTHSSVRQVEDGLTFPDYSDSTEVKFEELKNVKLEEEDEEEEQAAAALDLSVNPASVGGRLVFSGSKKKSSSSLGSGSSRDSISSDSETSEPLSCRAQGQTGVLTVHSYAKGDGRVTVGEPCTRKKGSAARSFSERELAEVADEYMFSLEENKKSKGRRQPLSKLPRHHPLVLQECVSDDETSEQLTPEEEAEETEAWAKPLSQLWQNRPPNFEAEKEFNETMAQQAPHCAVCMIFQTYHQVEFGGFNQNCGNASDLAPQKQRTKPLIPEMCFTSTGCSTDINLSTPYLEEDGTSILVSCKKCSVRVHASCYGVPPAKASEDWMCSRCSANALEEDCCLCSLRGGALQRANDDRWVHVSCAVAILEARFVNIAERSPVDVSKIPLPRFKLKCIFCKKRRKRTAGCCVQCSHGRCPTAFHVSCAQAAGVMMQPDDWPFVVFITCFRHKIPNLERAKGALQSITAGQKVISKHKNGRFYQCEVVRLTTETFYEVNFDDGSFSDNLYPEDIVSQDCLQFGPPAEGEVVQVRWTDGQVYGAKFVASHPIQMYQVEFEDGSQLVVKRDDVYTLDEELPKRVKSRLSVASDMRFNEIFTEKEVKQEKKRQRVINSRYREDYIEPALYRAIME

| Compound | Potency | activity change, negative = inhibition |
| --- | --- | --- |
| COC(=O)[C@@H]1C(OC(=O)c2ccccc2)CC2CCC1N2C (stereo partly specified) |  | -13.8% |
| O=C1NC(=O)N(Cc2ccco2)C(=O)/C1=C\c1cccn1CCOc1ccccc1 |  | -23.6% |
| Cc1cc(/C=C2/C(=O)NC(=O)N(Cc3ccco3)C2=O)c(C)n1-c1ccc(C(=O)O)cc1 |  | -22.4% |
| O=C(O)c1cc[c]([Sb](=[O])([OH])[OH])cc1[N+](=O)[O-] | 0.316 µM (active) |  |
| Nc1ccc([N+](=O)[O-])cc1 |  | -18.6% |
| CCOc1ccc(-c2cc(C)[n+](CCN(CC)CC)c(-c3ccc(OCC)cc3)c2)cc1 |  | -5.32% |
| O=C(Cc1ccccc1)N1CCN(C2CCCCCC2)CC1 | 79.4 µM (active) |  |
| CN(C)P(=S)(Nc1ccccc1)C(Cl)(Cl)Cl (stereo unspecified) |  | 2.26% [at 57.1 µM] |
| CCC/C(=N\O)c1c[nH]c2ccccc12 |  | 3.73% |
| Cn1c(O)c(C=NCCN2CCNCC2)c(=O)n(C)c1=O |  | -6.87% [at 57.1 µM] |
| CCC(=NCCc1ccccc1)c1c(O)n(C2CCCCC2)c(=O)[nH]c1=O |  | -27.9% |
| O=C(Nc1ccc(Cl)cc1C(=O)c1ccccc1)c1cc(Cl)cc(Cl)c1 |  | 0.654% |
| COc1cccc(OC)c1C(=O)NC(=S)N1C[C@H]2C[C@H](C1)c1cccc(=O)n1C2 |  | -17.7% |
| Nc1ccc(C(=O)N/N=C2/CN3CCC2CC3)cc1 | 89.1 µM (active) |  |
| C[C@]12CC[C@H](O)CC1=C([N+](=O)[O-])CC1C2CC[C@@]2(C)C1CC[C@@H]2O (stereo partly specified) |  | -7.53% |
| Cc1cccc(-n2c(O)c(/C=N/N3CCOCC3)c(=O)[nH]c2=S)c1 |  | -3.47% |
| CC1CCCN1CCC(C(N)=O)(c1ccccc1)c1ccccc1 (stereo unspecified) |  | -13.8% |
| Cc1ccc(CN2CCCC(C(=O)c3ccc4c(c3)OCO4)C2)cc1C (stereo unspecified) |  | -17.6% [at 11.4 µM] |

| Compound | Potency | activity change, negative = inhibition |
| --- | --- | --- |
| O=c1[nH]c(=O)n(Cc2ccccc2)c(O)c1/C=N/Nc1c(F)c(F)c(F)c(F)c1F |  | 2.68% |
| CC/C(=N\NC(=O)c1ccccc1O)c1c(O)n(Cc2ccccc2)c(=O)[nH]c1=O |  | -0.735% [at 11.4 µM] |
| CCc1nnc(NS(=O)(=O)c2ccc(N=Cc3c(O)n(-c4ccccc4)c(=O)[nH]c3=O)cc2)s1 |  | -5.84% |
| Cc1cc(-c2n[nH]c(=S)n2-c2ccc(C)c(C)c2)no1 | 3.16 µM (active) |  |
| COc1ccccc1-n1c(O)c(C=NC2CC2)c(=O)[nH]c1=O |  | 25.3% |
| COc1cccc(N2C(=O)NC(=O)/C(=C\c3cn(C)c4ccccc34)C2=O)c1 |  | -18.1% |
| CC1([N+](=O)[O-])COP(=O)(Nc2ccc(F)cc2)OC1 (stereo unspecified) |  | -4.86% |
| CC1CNCCN1c1ccc(Cl)cc1 (stereo unspecified) |  | -6.94% |
| COc1ccc(Br)cc1CNCCc1cccc(Cl)c1 | 22.4 µM (active) |  |
| C[C@@]1([C@@H](NP(=O)(c2ccccc2)c2ccccc2)c2ccccc2)C[C@H]1CCO |  | -5.04% |
| COc1ccc(CNCCc2c[nH]c3ccccc23)cc1OC | 79.4 µM (active) |  |
| COc1ccccc1OC(=O)c1ccc(C)c(S(=O)(=O)N2CCOCC2)c1 |  | -4.23% |
| CCC(=O)c1ccc(OCC(=O)N2CCN(CC(=O)Nc3ccc(C)cc3)CC2)cc1 |  | 21.2% |
| c1ccc(CCNC2CCCCCC2)cc1 | 70.8 µM (active) |  |
| CCOc1cc(N2CCOCC2)c(OCC)cc1NC(=O)C1=NN(c2cccc(C)c2)C(=O)CC1 | 50.1 µM (active) |  |
| CO[C@H]1[C@@H](O)[C@@H](C)O[C@H](O[C@H]2[C@H](Oc3cccc4c(O)c5c(=O)oc6ccc(C)c7c(=O)oc(c34)c5c67)O[C@H](C)[C@H](O)[C@@H]2O)[C@@H]1O |  | -8.28% |
| O=c1[nH]c(=O)n(-c2ccc(F)cc2)c(O)c1C=NCCN1CCCCC1 |  | -0.699% |
| CCN1CCN(Cc2cc(OC)c3c(c2)OCO3)CC1 |  | -1.66% |
